# HEK293 tox – kills HEK 293 cells. HEK 293 viability, ATP luminescence (CellTiter-Glo), 48-72 h. Potency, µM (titrated, usually from 115 µM), for inactives: at the highest dose activity change, negative = cytotoxicity, most hits filed as inhibitors. AID 1345083. 94,000 tested, 6.6% active; further: nearly all actives have a fitted effect of over 60% in size
#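 HEK 293 cells seeded at 250 cells/well were exposed to compound for 48 or 72 hr at 37 degree Celsius. Viability taken as ATP content by CellTiter-Glo luminescence.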
# NPR1 antag – human Npr1 receptor antagonism. P16066. HEK293 hNpr1 GloSensor cGMP, ANP-stimulated luminescence. Potency, µM (titrated, usually from 46.3 µM), inactives show top-dose activity change, negative = inhibition, actives largely listed as inhibitors. 76,000 tested, 1.6% active. AID 1347048; calls by dose curve; further: nearly all actives have a fitted effect of over 60% in size
# Target sequence (P16066 whole entry, looked up): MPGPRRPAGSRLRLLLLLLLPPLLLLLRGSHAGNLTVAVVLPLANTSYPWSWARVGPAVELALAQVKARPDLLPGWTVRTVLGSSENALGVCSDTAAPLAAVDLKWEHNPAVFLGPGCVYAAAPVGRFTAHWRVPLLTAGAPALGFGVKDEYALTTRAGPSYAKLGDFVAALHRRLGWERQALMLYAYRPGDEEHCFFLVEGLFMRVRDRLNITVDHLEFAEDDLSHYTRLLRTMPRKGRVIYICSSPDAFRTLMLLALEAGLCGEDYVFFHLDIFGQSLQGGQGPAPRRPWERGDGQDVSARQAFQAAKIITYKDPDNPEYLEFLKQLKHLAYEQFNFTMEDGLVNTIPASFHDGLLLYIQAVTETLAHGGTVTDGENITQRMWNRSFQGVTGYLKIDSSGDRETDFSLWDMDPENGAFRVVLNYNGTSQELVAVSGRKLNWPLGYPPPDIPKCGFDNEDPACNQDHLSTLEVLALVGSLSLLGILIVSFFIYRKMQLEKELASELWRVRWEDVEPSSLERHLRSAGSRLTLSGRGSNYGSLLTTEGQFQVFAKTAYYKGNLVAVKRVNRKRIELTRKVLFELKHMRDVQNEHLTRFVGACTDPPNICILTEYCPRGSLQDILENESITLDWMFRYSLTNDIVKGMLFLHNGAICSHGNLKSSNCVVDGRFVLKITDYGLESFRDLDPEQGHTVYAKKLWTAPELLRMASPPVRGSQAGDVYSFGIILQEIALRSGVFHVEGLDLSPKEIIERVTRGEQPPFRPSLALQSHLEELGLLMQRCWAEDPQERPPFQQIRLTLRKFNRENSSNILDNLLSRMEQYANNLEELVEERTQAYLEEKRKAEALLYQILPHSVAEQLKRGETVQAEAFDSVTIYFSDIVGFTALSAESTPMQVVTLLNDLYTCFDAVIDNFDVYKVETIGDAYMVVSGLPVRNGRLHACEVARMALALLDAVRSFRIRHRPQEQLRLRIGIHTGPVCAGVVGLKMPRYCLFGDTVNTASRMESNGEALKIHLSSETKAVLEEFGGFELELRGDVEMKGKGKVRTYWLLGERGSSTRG
#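 Compound pre-incubated 30 min at room temperature on GloSensor-loaded HEK293 cells stably carrying hNpr1 and the pGS-40F cGMP biosensor. Stimulation uses hNppA at 0.1 nM final; luminescence is taken at baseline and 20 min post-agonist.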
# FLuc inh – blocks purified firefly luciferase enzyme activity; P08659; purified P. pyralis luciferase, luminescence, biochemical; Potency, µM (top dose mostly 115 µM), most hits filed as inhibitors; 76,000 tested, 2.5% active; AID 1347043; further: nearly all actives have a fitted effect of over 65% in size
#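 Inhibitors were tested against purified firefly luciferase in a biochemical, low-substrate format (both substrates at 10uM) and luminescence measured with a CCD imager.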
# 3T3 cytotox – kills NIH 3T3 cells. 94,000 tested, 4.3% active. Potency, µM (series often up to 96.7 µM), for the others: at the top dose activity change, negative = cytotoxicity, usual class: inhibitors. NIH 3T3 viability, CellTiter-Glo ATP luminescence, 48-72 h; further: nearly all actives have a fitted effect of over 55% in size
#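 Cytotoxicity is measured as loss of cellular ATP: NIH 3T3 cells (400/well) are exposed to compound for 48 or 72 hr at 37 °C, then CellTiter-Glo luminescence is imaged after 10 min at room temperature.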
# * marks the source's active call; other numbers are inactive results; i = inactive; ? = inconclusive; . = no result given; [ ] = another dose, or the depositor's remark. An excerpt weighted towards active compounds, which were near 11% of everything screened. Unless noted, the call rests on the fitted dose curve; in most records, active means well fitted curve in the direction sought with a large enough effect; inconclusive means small, poorly fitted or top-dose-only effect, or another doubt; inactive means no such curve, though single readings can be large; an effect the other way counts as inactive or inconclusive. On the % scale 0 is the no-effect control and ±100 the full control effect; potency means the concentration at half of the fitted maximal effect.
SMILES,HEK293 tox,NPR1 antag,FLuc inh,3T3 cytotox
CN(Cc1ccccc1)C(=O)Cc1ccc(N(Cc2cccc(F)c2)C(=O)c2ccco2)cc1,?,-20%,i,35µM*
O=C1Nc2ccccc2O[C@H]2C[C@@H]1N(C1CCCC1)C2,i,0%[70.6 µM],i,i
C=CCN1CCN(C(=O)[C@@H]2CCCN(Cc3ccccc3)[C@@H]2COC)CC1,?,.,.,-26%
COc1ccc(-c2cn3cc(C(=O)NCc4ccc(Cl)cc4)nc3s2)cc1,-22%,.,.,-10%
COc1ccc(F)cc1-c1cccc(C(=O)NCCNC(=O)c2ccc(Cl)nc2)c1,40µM*,.,.,?
CCCNc1cc(N2CCC(CCC(=O)N3CCN(c4cccc(C)c4)CC3)CC2)ncn1,20µM*,?,?,?
COc1ccc(CN[C@H]2[C@H](O)[C@@H](N3CCN(c4ccccc4OC)CC3)[C@@H]3OC[C@H]2O3)cc1,?,1%,i,?
CC(C)CNC(=O)c1ccc2c(c1)C1(CCCN(CC3CC3)C1)CN2C (stereo unspecified),?,2%[70.6 µM],i,-4%[138 µM]
O=C(c1ccc(F)cc1)N1CCCC(C(=O)N2CCC(N3Cc4cccn4C3=O)CC2)C1 (stereo unspecified),-18%,.,.,-27%
CC(=O)N1CCCn2nc(C)c(-c3ccccc3OCc3ccccc3)c21,?,-1%[70.6 µM],i,?
O=C(C1CC1)N1CCCC(C(=O)N2CCCC(c3nc4ccncc4[nH]3)C2)C1 (stereo unspecified),i,.,.,-2%
COc1ccc(NC(=O)c2ccc3c(c2)N(C)C2CCCCN2C3=O)cc1Cl (stereo unspecified),?,-1%,i,?
Cc1cccc(OCC(=O)N2CCCN(c3cc(-c4ccc(Cl)cc4)[nH]n3)CC2)c1,?,?,i,25µM*
CC1(CNc2ccccc2)COc2ccc(C(=O)NCCc3ccccc3)cc2N1 (stereo unspecified),?,0%[70.6 µM],?,28µM*
N#Cc1cccc(CN2CCC3(CC2)CC(Cc2nc(C4CC4)no2)CCO3)c1 (stereo unspecified),45µM*,-30%,i,?
CC(=O)NC1(C)CCN(Cc2ccccc2-c2ccc3c(ccn3C)c2)C1 (stereo unspecified),100µM*,1%[70.6 µM],i,89µM*
O=C(Cn1ccn2nc(-c3ccccc3)c(CO)c2c1=O)Nc1cc(Cl)cc(Cl)c1,50µM*,0%,i,-24%
Cc1ccc(C)c(Cn2ccn3nc4c(c3c2=O)CCCC4)c1,40µM*,-1%,i,?
COc1ccc(F)cc1-c1cccc(C(=O)NCCNC(=O)Nc2ccc(Cl)cc2)c1,?,.,.,32µM*
CCCN1CCC(N2CCC(C(=O)Nc3cccc(-c4cccc(F)c4)c3)CC2)CC1,22µM*,-20%,i,25µM*
Cc1nn2c(c1-c1ccccc1N1CCCC1)N(C(=O)c1cc3ccccc3n1C)CCC2,50µM*,-19%[70.6 µM],i,35µM*
O=C(NCc1c[nH]c2ncccc12)c1ccc2c(c1)OCO2,-10%[172 µM],5%[70.6 µM],?,-12%[138 µM]
O=C(Nc1cc(-c2cccnc2)nn1-c1ccccc1)c1cccc(Br)c1,50µM*,.,.,?
O=C(NC1CCN(c2ccc3nnc(-c4ccccc4)n3n2)C1)C1CCCC1 (stereo unspecified),i,.,.,-18%
O=C(NCc1ccccc1F)c1ccc2c(c1)CN(Cc1ccc3c(c1)CCO3)CCO2,28µM*,-15%,i,?
SMILES,HEK293 tox,NPR1 antag,FLuc inh,3T3 cytotox
Cn1ncc2c(C(=O)NCc3ccccc3)cc(-c3cccnc3)nc21,40µM*,.,.,?
Cc1noc(-c2cccc(F)c2)c1C(=O)NCc1cccc2ccccc12,?,1%,i,-17%
O=C(c1cnccn1)N1CCC2(CC1)CC(N(Cc1ccccc1)C1CC1)CCO2 (stereo unspecified),-25%,9%,i,-27%
Cc1noc2c(Nc3ccc(N4CCOCC4)cc3)cc(-c3cccs3)nc12,?,-18%[70.6 µM],i,?
CC(C)c1nc2c(c(-c3ccc(O)cc3)n1)CN(Cc1ccc(F)cc1)CC2,89µM*,2%,i,?
COc1ccccc1Nc1ccnc(N2CCC[C@H]2C(=O)NCc2cccnc2)n1,?,.,.,-17%
Cn1cnc(S(=O)(=O)N2CCCC(Cc3noc(-c4ccccc4)n3)C2)c1 (stereo unspecified),?,2%,35µM*,?
CN(c1ccccc1)c1ccc2nnc(-c3cc(C(=O)NCc4cccnc4)ccn3)n2n1,100µM*,-1%[70.6 µM],i,25µM*
COc1ccc(Nc2ccnc(N3CCCC(C(=O)NCCCc4ccccc4)C3)n2)cc1 (stereo unspecified),22µM*,.,.,?
Cn1ncc2c(C(=O)NCc3ccc(Cl)cc3)cc(-c3ccsc3)nc21,35µM*,.,.,32µM*
Cc1nn(-c2ccc(F)cc2)c(Oc2ccccc2F)c1CCC(=O)NC(C)C,?,-25%,i,?
CN(C)Cc1cccc(-c2cc3c(ccn3Cc3cccnc3)c(C3=CCOCC3)n2)c1,35µM*,0%[70.6 µM],i,?
CC(C)C[C@@H]1N[C@H](C(=O)NCc2cccs2)Cc2cn(CC3CC3)c3cccc1c23,63µM*,-18%[70.6 µM],i,71µM*
Cc1ccc(S(=O)(=O)N2CCCC(Cn3c(C)nc4cccnc43)C2)cc1 (stereo unspecified),?,-19%,i,?
O=C(c1nccc2ccccc12)N1CCc2c(nc(-c3ccc(F)cc3)[nH]c2=O)C1,?,-12%,i,14µM*
O=C(c1ccccc1)N1CCC(Oc2cccc(F)c2)C1 (stereo unspecified),?,-3%,i,-25%
N#Cc1ccc(C(=O)Nc2ccc(-c3nnc4n3CCCC4)cc2)cc1,11%,-3%,i,i
COC(=O)C1=C(C)N=C2SC=C(CC(=O)NCc3ccccc3)N2C1c1cccc(F)c1 (stereo unspecified),?,-25%,i,?
CCOc1cccc(CN2CCOc3ccc(C(=O)NCc4ccccc4F)cc3C2)c1,?,-10%,i,?
CC(C)CNC(=O)N1CCCC(c2nc(CCOc3ccc(F)cc3)no2)C1 (stereo unspecified),40µM*,-20%,i,?
CN1[C@@H](CCC(=O)NCc2cccs2)CNC(=O)[C@@H]2[C@H]1CCN2Cc1ccccc1,-29%[172 µM],2%[70.6 µM],i,-18%[174 µM]
O=C(c1ccc2[nH]ccc2c1)N1CCN(C(=O)c2nnn3c2COC(c2ccccc2)C3)CC1 (stereo unspecified),79µM*,-15%,i,-11%
COc1ccc(CCN(Cc2ccccc2F)CC2(O)CCCNC2)cc1 (stereo unspecified),25µM*,-25%,i,25µM*
O=C(NCc1c[nH]c(=O)[nH]c1=O)C1CCN(Cc2ccco2)CC1,-28%,4%,i,-1%

# Screening data: PubChem, National Center for Advancing Translational Sciences (NCATS)
